From PubChem BioAssay
The list is not random: actives were taken first. Their share in the collection is about 0.74%.
Vif-APOBEC3F blk: Vif-A3F binding inhibition; Potency, µM (highest dose often 46.1 µM); 390,000 tested, 0.2% active; HeLa A3F-eYFP + Vif (tagged APOBEC3F with the HIV-1 protein that degrades it), YFP fluorescence increase; further: nearly all actives have a fitted effect of over 65% in size
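HeLa cells stably expressing A3F-eYFP plus Vif, plated and incubated overnight at 37 deg C, then exposed to compounds overnight at 37 deg C. Blocked degradation read as raised yellow fluorescence (Ex 488/Em 500-530).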
GRP78 ERSR act: ER stress response induction in glioma. U87-MG GRP78 promoter luciferase reporter, 16 h. 420,000 tested, 0.02% active. AID 602332. Potency, µM, actives largely listed as activators; further: series mostly up to about 76 µM; nearly all actives have a fitted effect of over 35% in size
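Stably transfected U87-MG glioma cells carrying a GRP78-based luciferase sensor; 16 h compound incubation. Luminescence end-point read 10 min after Bright-Glo addition at room temperature.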
Akt phos inh: blocks phosphorylation of Akt; Neuro2A IGF-stimulated pAkt S473 HTRF, 20 min; stronger effect = lower value; activity change, % for hits at 50 µM; 360,000 tested, 0.32% active; in the data active means activity change below about -80%; inconclusive means mostly about -51% to -80%
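Neuro2A cells in DMEM with 0.5% FBS, overnight at 37 deg C, given compound at single 50 µM final, then IGF (6 nM final) for 20 min at 37 deg C. Lysed; phospho-Akt Ser473 by HTRF after 24 h, 665/615 ratio.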
Vif-A3G inh: blocks the Vif interaction with human APOBEC3G | HeLa A3G-eYFP + Vif (tagged APOBEC3G with the HIV-1 protein that degrades it), YFP fluorescence, overnight | Potency, µM (highest dose often 46.1 µM), usual class: inhibitors | Q9HC16 | 410,000 tested, 0.076% active; further: nearly all actives have a fitted effect of over 60% in size
Target sequence (Q9HC16 whole entry, looked up): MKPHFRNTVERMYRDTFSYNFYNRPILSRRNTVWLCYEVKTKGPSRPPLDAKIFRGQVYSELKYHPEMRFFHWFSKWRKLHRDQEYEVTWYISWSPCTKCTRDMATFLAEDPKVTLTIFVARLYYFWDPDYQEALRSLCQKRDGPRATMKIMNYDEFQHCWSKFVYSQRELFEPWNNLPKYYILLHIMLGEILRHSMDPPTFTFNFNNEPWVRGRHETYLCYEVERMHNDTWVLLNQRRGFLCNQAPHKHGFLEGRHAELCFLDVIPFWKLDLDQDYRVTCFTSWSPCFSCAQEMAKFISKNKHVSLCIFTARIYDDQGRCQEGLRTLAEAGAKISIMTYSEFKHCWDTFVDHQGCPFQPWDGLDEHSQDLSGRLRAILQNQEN
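HeLa cells stably expressing Vif and C-terminally eYFP-tagged A3G, seeded overnight at 37 deg C, then exposed to compound by pintool overnight at 37 deg C. Rise in yellow fluorescence (Ex 488/Em 500-530, Acumen) marks blocked Vif-driven A3G degradation.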
LDHA block: inhibitors of human lactate dehydrogenase A; P00338; purified LDHA, NADH/diaphorase-resazurin fluorescence; stronger effect = lower value; activity change, % (values are at about 110 or 230 µM); 480,000 tested, 0.15% active; in the data active means activity change below about -30%; inconclusive means mostly about -25% to -30%
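Remaining NADH was detected by diaphorase (0.133 mg/mL) converting 37 µM resazurin to fluorescent resorufin, read at 0 and 20 minutes. The preceding 5-minute room-temperature reaction used 2 nM LDHA, 0.2 mM sodium pyruvate and 0.06 mM NADH at pH 7.4.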
PINK1 expr mod: PINK1 expression modulation. PINK1 immunofluorescence, high-content cytometry, 24 h. Potency, µM (series often up to 76.6 µM), actives largely listed as activators. 410,000 tested, 0.2% active; active means well fitted activation curve with a large enough effect; inconclusive means small, poorly fitted or top-dose-only effect; cell line not stated here; further: nearly all actives have a fitted effect of over 65% in size
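Stable cell line, 250 cells/well, 12 h attachment; compounds pinned at 5 concentrations, 24 h; CCCP control. Fixed with nuclear dye, primary antibodies 12 h at 10 degrees C, secondary plus cell stain; laser-scanning cytometer read.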
Large screens that a line does not name were inactive; ! = not confirmed by another sample. Unless noted, the call rests on the fitted dose curve; in most records, active means well fitted curve in the direction sought with a large enough effect; inconclusive means small, poorly fitted or top-dose-only effect, or another doubt; inactive means no such curve, though single readings can be large; an effect the other way counts as inactive or inconclusive.

O=C(O)c1ccc(N2C(=O)C/C(=C/c3c[nH]c4ccccc34)C2=O)cc1	none (no result: Vif-APOBEC3F blk, GRP78 ERSR act, Akt phos inh, Vif-A3G inh, PINK1 expr mod)
Cc1cccc(C)c1N/C=C/c1onc(C)c1[N+](=O)[O-]	Vif-APOBEC3F blk inconclusive, Vif-A3G inh inconclusive, PINK1 expr mod 39.8µM
c1ccc(Cn2sc(=Nc3ccccc3)nc2-c2ccccc2)cc1	none (no result: Vif-APOBEC3F blk, Akt phos inh)
COc1cc(C(=O)Oc2ccc3c(=O)c(-c4ccccc4)coc3c2)cc(OC)c1OC	LDHA block -32 (no result: Vif-APOBEC3F blk, GRP78 ERSR act, Akt phos inh, Vif-A3G inh, PINK1 expr mod)
Cc1ccccc1NC(=O)c1sc2nc3c(c(-c4ccco4)c2c1N)CCC3	Vif-APOBEC3F blk inconclusive, Vif-A3G inh 12.6µM
CC(=O)N(C)C[C@@H]1Oc2ncc(Br)cc2C(=O)N([C@H](C)CO)C[C@@H]1C	LDHA block -34
Cc1cccc(NC(=O)N2CC=C(c3c[nH]c4ccccc34)CC2)c1C	Vif-APOBEC3F blk 11µM, Vif-A3G inh inconclusive (no result: Akt phos inh)
O=[N+]([O-])c1ccc2[nH]c(O)c(N=Nc3ccc(F)cc3)c2c1	PINK1 expr mod 28µM
CCn1c(O)c(C=Nc2ccccc2)sc1=S	none
CN(C)c1ccc(/C=C(/C#N)C(=O)NCc2ccccc2)o1	Vif-APOBEC3F blk 10µM, Vif-A3G inh inconclusive, PINK1 expr mod inconclusive
O=C(C1CC1)N1CC=C(c2c[nH]c3ccccc23)CC1	none (no result: Vif-APOBEC3F blk, GRP78 ERSR act, Akt phos inh, Vif-A3G inh, PINK1 expr mod)
O=C(O)Cn1c(O)c(C=Nc2ccccc2)sc1=S	Akt phos inh -106.8%!
CC(C)C/C(=N\NC(=O)C1CC1(c1ccccc1)c1ccccc1)c1ccccc1 (stereo not drawn)	none (no result: Vif-APOBEC3F blk, GRP78 ERSR act, Akt phos inh, Vif-A3G inh, PINK1 expr mod)
Cc1nc(=O)c(-c2ccccc2)c(C)n1CC1CCCO1 (stereo not drawn)	none
CCCOc1ccc(C(=O)NC(=S)N2CCN(c3cc4c(cc3F)c(=O)c(C(=O)O)cn4CC)CC2)cc1	PINK1 expr mod 35.5µM
Cc1cc(C)c(NC(=O)Cn2c(=O)n(Cc3ccc(C(=O)NCc4ccco4)cc3)c(=O)c3sccc32)c(C)c1	Vif-APOBEC3F blk inconclusive, Vif-A3G inh 8.91µM (no result: Akt phos inh)
C/C=C/c1ccc(OCCCNC)c(OC)c1	Akt phos inh -118.9%
COc1ccc2ccc(OCC(=O)NC3CCCC3)cc2c1	none (no result: Vif-APOBEC3F blk, GRP78 ERSR act, Akt phos inh, Vif-A3G inh, PINK1 expr mod)
N#Cc1c(-c2cc(Cl)ccc2Cl)csc1N	none (no result: Vif-APOBEC3F blk, GRP78 ERSR act, Akt phos inh, Vif-A3G inh, PINK1 expr mod)
O=C1C(=Cc2ccccc2[N+](=O)[O-])Cc2ccccc21	Vif-APOBEC3F blk 12.6µM, Vif-A3G inh inconclusive
Cc1ccc(S(=O)(=O)c2cc3ccccc3oc2=Nc2ccc3c(c2)OCO3)cc1	Vif-APOBEC3F blk 22.4µM, PINK1 expr mod inconclusive
O=C(Nc1ccccc1Br)C1CC(=O)N(c2ccc3c(c2)OCCO3)C1 (stereo not drawn)	none
CCOC(=O)c1sc(=S)n(C)c1NC(=O)c1cccc(Br)c1	PINK1 expr mod 39.8µM
CCn1cc(C(=O)O)c(=O)c2cc(F)c(N3CCN(S(=O)(=O)c4ccc(NC(=O)OC)cc4)CC3)cc21	PINK1 expr mod 31.6µM
COc1cccc2ccc(CC(O)(c3ccccc3)c3ccccc3)nc12	PINK1 expr mod 39.8µM
NC(=O)C[n+]1cccc2ccccc21	none (no result: Akt phos inh)
COCCn1cc(C(=O)NCCc2ccccc2C)ccc1=O	none (no result: Vif-APOBEC3F blk, GRP78 ERSR act, Akt phos inh, Vif-A3G inh, PINK1 expr mod)
COC(=O)N(C)CC(=O)NC1CCCCCC1	none (no result: Vif-APOBEC3F blk, GRP78 ERSR act, Akt phos inh, Vif-A3G inh, PINK1 expr mod)
CCCNC(=S)NC1CCC(NC(=S)NCCC)CC1 (stereo not drawn)	none (no result: Vif-APOBEC3F blk, GRP78 ERSR act, Akt phos inh, Vif-A3G inh, PINK1 expr mod)
Cc1ccc(C#CC(CC(=O)c2ccccc2)CC(=O)c2ccccc2)cc1	none (no result: Vif-APOBEC3F blk, GRP78 ERSR act, Akt phos inh, Vif-A3G inh, PINK1 expr mod)
N#Cc1c(NC(=O)CSc2ncccn2)oc(-c2ccccc2)c1-c1ccccc1	none
ClCC(Cl)C[n+]1cccc2ccccc21 (stereo not drawn)	LDHA block -47 (no result: Vif-APOBEC3F blk, GRP78 ERSR act, Akt phos inh, Vif-A3G inh, PINK1 expr mod)
Cc1nc2ccc(C(=O)NCCCN3CCOCC3)cc2nc1C	none (no result: Vif-APOBEC3F blk, GRP78 ERSR act, Akt phos inh, Vif-A3G inh, PINK1 expr mod)
Cc1ccc(C2=Nc3ccccc3N=C(c3ccco3)C2)c(O)c1	Akt phos inh -124.8%
ClCC1NCC(c2ccccc2Cl)c2c1[nH]c1ccccc21 (stereo not drawn)	Vif-APOBEC3F blk 22.4µM, Vif-A3G inh inconclusive
CC(C)(C)c1nc(CN2CCN(C(=O)N3CCCCC3)CC2)no1	none (no result: Vif-APOBEC3F blk, GRP78 ERSR act, Akt phos inh, Vif-A3G inh, PINK1 expr mod)
CC1(C)CC(N2CCCC2)=CC(=[N+]2CCCCC2)C1	none
COc1ccccc1-c1coc2cc(OC(=O)c3ccccc3)ccc2c1=O	none (no result: Vif-APOBEC3F blk, GRP78 ERSR act, Akt phos inh, Vif-A3G inh, PINK1 expr mod)
